Measured values as given in PubChem BioAssay AID1159580 (chemical genetic matrix, 2015).
The campaign covered roughly 5,500 compounds. About 2,000 (36%) were called active. Not shown: some 18% with an inconclusive outcome. No stated cut-off is given here; in the data, active means normalized growth mostly below about 0.91 (no sharp cut-off); inconclusive means no clear call, values can overlap the other calls; inactive means mostly above about 0.92. The list shows a part of the results.

Assay: chemical genetic growth profiling, strain panel (AID 1159580);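 further: tested at 20 µM; growth read once vehicle control cultures reached saturation at 30 °C; 1 = growth at the plate median or of vehicle wells; lower values mean less growth of the strain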
Details: growth OD

Measured: normalized growth

COc1cc(C/C=C/c2ccccc2)c(OC)cc1O
active: S. cerevisiae deletion strains, locus YLR371W, strain rom2, hits give low values 0.849 | S. cerevisiae deletion strains, locus YNL071W, strain lat1, hits give low values 0.866 | S. cerevisiae deletion strains, locus YNL250W, strain rad50, hits give low values 0.898 | S. cerevisiae deletion strains, locus YPL106C, strain sse1, hits give low values 0.847 | S. cerevisiae deletion strains, locus YPR141C, strain kar3, hits give low values 0.914
inactive: S. cerevisiae deletion strains, locus YJR066W, strain TOR1, hits give low values 0.989 | S. cerevisiae deletion strains, locus YJR075W, strain HOC1, hits give low values 0.935 | S. cerevisiae deletion strains, locus YKL009W, strain mrt4, hits give low values 1.01 | S. cerevisiae deletion strains, locus YKL068W, hits give low values 0.954 | S. cerevisiae deletion strains, locus YKL085W, strain MDH1 (second series), hits give low values 0.965 | S. cerevisiae deletion strains, locus YKL085W, strain MDH1, hits give low values 0.965 | S. cerevisiae deletion strains, locus YKL160W, strain elf1, hits give low values 0.95 | S. cerevisiae deletion strains, locus YKR001C, strain vps1, hits give low values 0.969 | S. cerevisiae deletion strains, locus YKR026C, strain gcn3, hits give low values 0.956 | S. cerevisiae deletion strains, locus YKR091W, strain srl3, hits give low values 0.954 | S. cerevisiae deletion strains, locus YLL001W, strain dnm1, hits give low values 0.926 | S. cerevisiae deletion strains, locus YLL026W, hits give low values 0.962 | S. cerevisiae deletion strains, locus YLL041C, strain sdh2, hits give low values 0.949 | S. cerevisiae deletion strains, locus YLR027C, strain aat2, hits give low values 0.942 | S. cerevisiae deletion strains, locus YLR039C, strain RIC1, hits give low values 0.91 | S. cerevisiae deletion strains, locus YLR058C, strain SHM2, hits give low values 0.987 | S. cerevisiae deletion strains, locus YLR102C, strain apc9, hits give low values 0.964 | S. cerevisiae deletion strains, locus YLR113W, strain HOG1, hits give low values 1.01 | S. cerevisiae deletion strains, locus YLR221C, strain rsa3, hits give low values 1 | S. cerevisiae deletion strains, locus YLR258W, strain gsy2, hits give low values 0.943 | S. cerevisiae deletion strains, locus YLR262C, strain YPT6 (second series), hits give low values 0.95 | S. cerevisiae deletion strains, locus YLR262C, strain YPT6, hits give low values 0.967 | S. cerevisiae deletion strains, locus YLR268W, strain sec22, hits give low values 1 | S. cerevisiae deletion strains, locus YLR320W, strain mms22, hits give low values 0.982 | S. cerevisiae deletion strains, locus YLR330W, strain CHS5, hits give low values 0.964 | S. cerevisiae deletion strains, locus YLR342W, strain FKS1 (second series), hits give low values 1.05 | S. cerevisiae deletion strains, locus YLR342W, strain FKS1, hits give low values 0.949 | S. cerevisiae deletion strains, locus YLR357W, strain rsc2, hits give low values 0.883 | S. cerevisiae deletion strains, locus YLR370C, strain arc18, hits give low values 0.965 | S. cerevisiae deletion strains, locus YLR384C, strain iki3, hits give low values 0.98 | S. cerevisiae deletion strains, locus YLR418C, strain cdc73, hits give low values 0.883 | S. cerevisiae deletion strains, locus YML016C, strain PPZ1, hits give low values 0.963 | S. cerevisiae deletion strains, locus YML032C, strain rad52, hits give low values 1.02 | S. cerevisiae deletion strains, locus YML120C, strain ndi1, hits give low values 0.922 | S. cerevisiae deletion strains, locus YML124C, strain tub3, hits give low values 0.941 | S. cerevisiae deletion strains, locus YMR058W, strain fet3, hits give low values 0.923 | S. cerevisiae deletion strains, locus YMR078C, strain ctf18, hits give low values 0.956 | S. cerevisiae deletion strains, locus YMR125W, strain sto1, hits give low values 0.898 | S. cerevisiae deletion strains, locus YMR129W, hits give low values 0.96 | S. cerevisiae deletion strains, locus YMR205C, strain PFK2, hits give low values 0.914 | S. cerevisiae deletion strains, locus YMR223W, strain ubp8, hits give low values 0.983 | S. cerevisiae deletion strains, locus YMR231W, strain pep5, hits give low values 0.978 | S. cerevisiae deletion strains, locus YMR307W, strain GAS1, hits give low values 1.04 | S. cerevisiae deletion strains, locus YNL067W, strain RPL9B, hits give low values 0.966 | S. cerevisiae deletion strains, locus YNL128W, strain TEP1, hits give low values 0.944 | S. cerevisiae deletion strains, locus YNL183C, strain NPR1, hits give low values 1 | S. cerevisiae deletion strains, locus YNL209W, strain ssb2, hits give low values 0.97 | S. cerevisiae deletion strains, locus YNL233W, strain BNI4, hits give low values 0.945 | S. cerevisiae deletion strains, locus YNL248C, strain rpa49, hits give low values 0.95 | S. cerevisiae deletion strains, locus YNL271C, strain bni1, hits give low values 0.926 | S. cerevisiae deletion strains, locus YNL298W, strain CLA4, hits give low values 0.986 | S. cerevisiae deletion strains, locus YNL307C, strain MCK1, hits give low values 0.955 | S. cerevisiae deletion strains, locus YNL322C, strain KRE1 (second series), hits give low values 0.969 | S. cerevisiae deletion strains, locus YNL322C, strain KRE1, hits give low values 0.962 | S. cerevisiae deletion strains, locus YNR049C, strain mso1, hits give low values 0.962 | S. cerevisiae deletion strains, locus YNR052C, strain pop2, hits give low values 0.969 | S. cerevisiae deletion strains, locus YOL006C, strain TOP1, hits give low values 1.23 | S. cerevisiae deletion strains, locus YOL012C, strain htz1 0.65 | S. cerevisiae deletion strains, locus YOL147C, strain pex11, hits give low values 0.963 | S. cerevisiae deletion strains, locus YOR001W, strain rrp6, hits give low values 0.982 | S. cerevisiae deletion strains, locus YOR061W, strain CKA2, hits give low values 0.965 | S. cerevisiae deletion strains, locus YOR069W, strain VPS5, hits give low values 0.955 | S. cerevisiae deletion strains, locus YOR070C, strain gyp1, hits give low values 0.981 | S. cerevisiae deletion strains, locus YOR080W, strain dia2, hits give low values 0.959 | S. cerevisiae deletion strains, locus YOR083W, strain WHI5, hits give low values 0.934 | S. cerevisiae deletion strains, locus YOR106W, strain vam3, hits give low values 0.882 | S. cerevisiae deletion strains, locus YOR136W, strain idh2, hits give low values 0.963 | S. cerevisiae deletion strains, locus YOR144C, strain elg1, hits give low values 0.971 | S. cerevisiae deletion strains, locus YOR184W, strain ser1, hits give low values 1.08 | S. cerevisiae deletion strains, locus YOR231W, strain MKK1, hits give low values 1.07 | S. cerevisiae deletion strains, locus YOR265W, strain rbl2, hits give low values 0.955 | S. cerevisiae deletion strains, locus YOR270C, strain vph1, hits give low values 0.924 | S. cerevisiae deletion strains, locus YOR290C, strain snf2, hits give low values 0.902 | S. cerevisiae deletion strains, locus YOR316C, strain cot1, hits give low values 0.95 | S. cerevisiae deletion strains, locus YPL051W, strain arl3, hits give low values 0.937 | S. cerevisiae deletion strains, locus YPL055C, strain LGE1, hits give low values 1.01 | S. cerevisiae deletion strains, locus YPL078C, strain atp4, hits give low values 0.916 | S. cerevisiae deletion strains, locus YPL240C, strain hsp82, hits give low values 0.963 | S. cerevisiae deletion strains, locus YPL256C, strain CLN2, hits give low values 1.03 | S. cerevisiae deletion strains, locus YPR119W, strain clb2, hits give low values 0.946 | S. cerevisiae deletion strains, locus YPR163C, strain tif3, hits give low values 0.98 | S. cerevisiae deletion strains, locus YPR167C, strain met16, hits give low values 0.959 | S. cerevisiae deletion strains, strain wtn01, hits give low values 1.02 | S. cerevisiae strains, strain wild type, hits give low values 0.98
